# According to PubChem BioAssay (NCATS):
# Records with an inconclusive call do not appear. Where a call stands in place of a potency, no number is given. Unmarked numbers belong to inactive results. Active and inactive are the calls of the source. The call rests on the fitted dose curve; in most records, active means well fitted curve in the direction sought with a large enough effect; inconclusive means small, poorly fitted or top-dose-only effect, or another doubt; inactive means no such curve, though single readings can be large; an effect the other way counts as inactive or inconclusive.
# Assays:
# [1] = P-glycoprotein substrates identified in KB-8-5-11 adenocarcinoma cell line, qHTS therapeutic library screen (AID 1346987); further: nearly all actives have a fitted effect of over 65% in size
# Summary of the method: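 KB-8-5-11, a colchicine-selected P-gp-overexpressing KB-3-1 subline, was grown without colchicine for the assay. Cells were seeded at 500 cells/well, dosed in concentration-response and incubated 72 h at 37 degree C, 5% CO2. Viability was read by CellTiter-Glo luminescence.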
# [2] = NS1 protein of Zika virus - qHTS assay to identify small molecule inhibitors in human HEK 293 cells (AID 1347053); further: nearly all actives have a fitted effect of over 55% in size
# Summary of the method: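 HEK 293; 20 h pre-culture, 37 C/5% CO2; cpd 1 h pre-infection; ZIKV MR766, MOI = 0.5, 24 h, 37 C; TR-FRET NS1 readout (two anti-NS1 Abs); norm. to no-virus vs infected.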
# [3] = qHTS of pediatric cancer cell lines to identify multiple opportunities for drug repurposing: Primary screen for TC32 cells (AID 1347089); further: nearly all actives have a fitted effect of over 60% in size
# Summary of the method: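 Luminescent ATP read-out (CellTiter-Glo) of metabolically active TC32 cells after 48 h exposure. Concentration-response curves came from 11-point (MIPE, 0.78 nM–46 µM) or 8-point (NPC, 0.59 nM–46 µM) primary titrations; follow-up used 11 points.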
# [4] = qHTS of pediatric cancer cell lines to identify multiple opportunities for drug repurposing: Primary screen for DAOY cells (AID 1347090); further: nearly all actives have a fitted effect of over 55% in size
# Summary of the method: (§1)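 Cell viability, CellTiter-Glo luminescence; 500-1,000 cells/well, 8- or 11-point titration, 48 h compound exposure at 37 degrees C, 5% CO2. Controls: DMSO neutral, bortezomib 2.3 µM final as positive.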
# [5] = qHTS of pediatric cancer cell lines to identify multiple opportunities for drug repurposing: Primary screen for SJ-GBM2 cells (AID 1347091)
# Summary of the method: as §1
# [6] = qHTS of pediatric cancer cell lines to identify multiple opportunities for drug repurposing: Primary screen for A673 cells (AID 1347092); further: nearly all actives have a fitted effect of over 45% in size
# Summary of the method: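 Cell viability of A673 measured by CellTiter-Glo ATP luminescence after 48 hours compound exposure. Dilution series spanned 0.78 nM to 46 µM (MIPE, 11-point) or 0.59 nM to 46 µM (NPC, 8-point); bortezomib 2.3 uM positive control.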
# [7] = qHTS of pediatric cancer cell lines to identify multiple opportunities for drug repurposing: Primary screen for SK-N-MC cells (AID 1347093)
# Summary of the method: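 Metabolically active cells were quantified by ATP-dependent luminescence (CellTiter-Glo, 15 min at room temperature) following 48 h treatment. Cells had been plated at 500-1,000 per well and settled for 5 h beforehand.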
# [8] = qHTS of pediatric cancer cell lines to identify multiple opportunities for drug repurposing: Primary screen for BT-37 cells (AID 1347094)
# Summary of the method: (§2)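 500-1,000 cells/well; 5 h pre-incubation 37 °C/5% CO2; compound pinned; 48 h; CellTiter-Glo, 15 min RT; luminescence. MIPE 11-pt from 0.78 nM, NPC 8-pt from 0.59 nM final. Bortezomib 2.3 µM final as positive control.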
# [9] = qHTS of pediatric cancer cell lines to identify multiple opportunities for drug repurposing: Primary screen for NB-EBc1 cells (AID 1347095)
# Summary of the method: as §2
# [10] = qHTS of pediatric cancer cell lines to identify multiple opportunities for drug repurposing: Primary screen for U-2 OS cells (AID 1347096); further: nearly all actives have a fitted effect of over 50% in size
# Summary of the method: (§3)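 Cells (500-1,000/well) rested 5 h, then received compounds for 48 h; metabolically active cells were measured by CellTiter-Glo luminescence. Final concentrations spanned up to 46 µM (MIPE, 11-point) or 0.59 nM-46 µM (NPC, 8-point) in primary screens, 11-point in follow-ups.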
# [11] = qHTS of pediatric cancer cell lines to identify multiple opportunities for drug repurposing: Primary screen for Saos-2 cells (AID 1347097); further: nearly all actives have a fitted effect of over 40% in size
# Summary of the method: as §2
# [12] = qHTS of pediatric cancer cell lines to identify multiple opportunities for drug repurposing: Primary screen for SK-N-SH cells (AID 1347098); further: nearly all actives have a fitted effect of over 65% in size
# Summary of the method: as §3
# [13] = qHTS of pediatric cancer cell lines to identify multiple opportunities for drug repurposing: Primary screen for NB1643 cells (AID 1347099); further: nearly all actives have a fitted effect of over 50% in size
# Summary of the method: as §2
# [14] = qHTS of pediatric cancer cell lines to identify multiple opportunities for drug repurposing: Primary screen for LAN-5 cells (AID 1347100)
# Summary of the method: as §3
# [15] = qHTS of pediatric cancer cell lines to identify multiple opportunities for drug repurposing: Primary screen for BT-12 cells (AID 1347101); further: nearly all actives have a fitted effect of over 25% in size
# Summary of the method: as §3
# [16] = qHTS of pediatric cancer cell lines to identify multiple opportunities for drug repurposing: Primary screen for Rh18 cells (AID 1347102); further: nearly all actives have a fitted effect of over 65% in size
# Summary of the method: as §3
# Potency means the concentration at half of the fitted maximal effect.
Compound,Potency [1],Potency [2],Potency [3],Potency [4],Potency [5],Potency [6],Potency [7],Potency [8],Potency [9],Potency [10],Potency [11],Potency [12],Potency [13],Potency [14],Potency [15],Potency [16]
O=C1NC(O)CCN1[C@@H]1O[C@H](CO)[C@H](O)[C@H]1O (stereo partly drawn),inactive,inactive,inactive,inactive,inactive,inactive,inactive,inactive,inactive,inactive,inactive,inactive,inactive,inactive,inactive,inactive
CC(C=CC(=O)NO)=C[C@@H](C)C(=O)c1ccc(N(C)C)cc1,1.05 µM (active),inactive,2.34 µM (active),1.48 µM (active),1.87 µM (active),590 nM (active),264 nM (active),1.22 µM (active),418 nM (active),1.48 µM (active),935 nM (active),2.71 µM (active),935 nM (active),590 nM (active),1.93 µM (active),526 nM (active)
CC(C)OC(=O)[C@H](C)N[P@](=O)(OC[C@H]1O[C@@H](n2ccc(=O)[nH]c2=O)[C@](C)(F)[C@H]1O)Oc1ccccc1,inactive,inactive,inactive,inactive,inactive,inactive,inactive,inactive,inactive,inactive,,inactive,inactive,inactive,inactive,inactive
C[C@@H]1C(=O)O[C@H]2CC34[C@H]5C[C@@H](C(C)(C)C)C36[C@H](OC(=O)[C@@H]6O)O[C@@]4(C(=O)O5)[C@]21O (stereo partly drawn),inactive,inactive,inactive,inactive,inactive,inactive,inactive,,inactive,inactive,,,,13200 nM (active),,inactive
Cn1cc(C[C@@H](N)C(=O)O)c2ccccc21,inactive,inactive,inactive,inactive,inactive,inactive,inactive,,inactive,inactive,inactive,inactive,inactive,inactive,inactive,inactive
CCOC(=O)C=C[C@H](C[C@@H]1CCNC1=O)NC(=O)[C@@H](CC(=O)[C@@H](NC(=O)c1cc(C)on1)C(C)C)Cc1ccc(F)cc1,inactive,inactive,inactive,inactive,inactive,inactive,,inactive,inactive,inactive,inactive,inactive,inactive,inactive,inactive,inactive
C=CC(=O)Nc1cccc(Nc2nc(NC3CCC(N(C)C)CC3)nc3c2ncn3C(C)C)c1 (stereo not drawn),inactive,11.8 µM (active),1.47 µM (active),0.003 µM (active),0.235 µM (active),11.8 nM (active),4.2 nM (active),0.0968 µM (active),166 nM (active),,,0.136 µM (active),33.2 nM (active),14.8 nM (active),0.0385 µM (active),418 nM (active)
C[C@H](NCc1ccc2c(c1)nc(NC(=O)c1ccc(-c3cn[nH]c3)s1)n2CCc1ccccc1)C(C)(C)C,2.35 µM (active),8.33 µM (active),9.3 µM (active),2.96 µM (active),1.05 µM (active),743 nM (active),1660 nM (active),1.37 µM (active),1870 nM (active),,1180 nM (active),3.04 µM (active),1180 nM (active),833 nM (active),2.43 µM (active),2960 nM (active)
C[C@@H](NCc1cc2ccccc2[nH]1)c1cccc2ccccc12,inactive,inactive,inactive,inactive,inactive,inactive,,inactive,,inactive,inactive,inactive,inactive,inactive,inactive,inactive
COc1ccc(C(C)=O)c(O)c1,inactive,inactive,inactive,1.87 µM (active),inactive,2960 nM (active),37.2 nM (active),,inactive,inactive,,inactive,5260 nM (active),inactive,6.85 µM (active),inactive
Cc1ccccc1C(=O)Nc1ccc(C(=O)N2CCCC(O)c3cc(Cl)ccc32)c(C)c1 (stereo not drawn),inactive,inactive,inactive,inactive,inactive,inactive,inactive,,inactive,inactive,,inactive,inactive,inactive,inactive,inactive
CCCCC(=O)O[C@]1(C(=O)CO)[C@@H](C)C[C@H]2[C@@H]3CCC4=CC(=O)C=C[C@]4(C)[C@@]3(F)[C@@H](O)C[C@@]21C,inactive,inactive,inactive,inactive,inactive,inactive,inactive,,inactive,inactive,,inactive,inactive,inactive,inactive,inactive
